Bioassay records deposited in PubChem BioAssay by National Center for Advancing Translational Sciences (NCATS).
A350 fluor: A350 region autofluorescence | max dye-equivalent concentration, M | Compound autofluorescence, 340/450 nm, Alexa 350 dye-equivalents; stronger effect = higher value | 11% of 59,000 active; in the data active = max dye-equivalent concentration above about 10 nM; inconclusive = mostly about 1.1 nM to 9.6 nM
4-MU autofl: 4-MU region autofluorescence. compound autofluorescence, 340/450 nm, 4-MU equivalents; stronger effect = higher value. max dye-equivalent concentration, M. 11% of 59,000 active. AID 589; in the data active = max dye-equivalent concentration above about 10 nM; inconclusive = mostly about 1.1 nM to 9.6 nM
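Intrinsic fluorescence at 340/450 nm (ex/em) was read after 15 min at room temperature in pH 8.0, 100 mM Tris. Each compound concentration expressed as 4-MU-equivalent concentration from a six-point 4-MU standard series on each plate.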
HSD17B inh: HSD17B dehydrogenase inhibition; Q99714; recombinant HSD17B10, NADH fluorescence kinetic; Potency, µM (titrated, usually from 57.1 µM), most hits filed as inhibitors; 7.6% of 75,000 active;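 also: the protocol describes HADH2 (HSD17B10) and not the HSD17B4 of the title; nearly all actives have a fitted effect of over 70% in size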
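Activity followed as NADH fluorescence increase (ex 360, em 450 nm) every 30 seconds for 4 min, using final 90 uM beta-hydroxybutyryl CoA and 1 mM NAD+. Recombinant His-tagged enzyme, 20 nM, pH 9.0 Tris buffer, 15 min compound preincubation.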
HADH2 inh: inhibitors of human HADH2 dehydrogenase | recombinant HADH2, NADH fluorescence, beta-hydroxybutyryl-CoA | Potency, µM (doses to about 57.1 µM), usual class: inhibitors | 3.4% of 73,000 active | AID 886; also: nearly all actives have a fitted effect of over 60% in size
Target sequence (Q99714 whole entry, looked up, one chain of several): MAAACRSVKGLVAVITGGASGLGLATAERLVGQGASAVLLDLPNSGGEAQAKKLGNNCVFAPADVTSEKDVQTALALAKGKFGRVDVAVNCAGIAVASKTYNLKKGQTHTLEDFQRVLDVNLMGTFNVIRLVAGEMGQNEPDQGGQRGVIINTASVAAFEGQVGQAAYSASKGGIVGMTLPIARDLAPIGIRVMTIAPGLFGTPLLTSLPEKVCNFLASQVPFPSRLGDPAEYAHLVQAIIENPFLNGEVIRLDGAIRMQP
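E. coli-expressed His-tagged HADH2 tested at 20 nM in alkaline Tris buffer (pH 9.0); oxidation of 90 uM beta-hydroxybutyryl-CoA with 1 mM NAD+ tracked fluorimetrically for 4 min.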
AID923: qHTS Assay for Allosteric/Competitive Inhibitors of Caspase-1: Spectroscopic Profiling in AFC Spectral Region; Potency, µM (highest dose often 57.5 µM), most hits filed as activators; 1.1% of 75,000 active; compound fluorescence, AFC spectral region (405/520 nm)
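Compound autofluorescence profiled at 405 nm ex/520 nm em during kinetic caspase 1 run (50 nM enzyme, 5 uM Ac-WEHD-AFC, HEPES pH 7.5, 10 mM DTT). Titration up to 57 uM; baseline from regression intercept, normalized to AFC standard curve.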
CRE-bla Fsk: alters forskolin-stimulated CRE reporter signaling in CHO cells | 2.5% of 71,000 active | Potency, µM (top dose mostly 38.2 µM), usual class: activators | CHO CRE-bla reporter (cAMP response element driving beta-lactamase), forskolin EC10, beta-lactamase ratio; active = well fitted activation curve with a large enough effect in the signal ratio, with a control signal flat, not every such curve was filed as active; inconclusive = small, poorly fitted or top-dose-only effect, or effect the other way, or a change in a side signal; the % refers to the signal ratio
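Cells were plated overnight at 37 °C, exposed to compound titrations plus EC10 NKH 477 for 3 h, then given CCF4 dye for 2 h at room temperature. Blue/green (460/530 nm) ratio was converted to %Activity and AC50 values calculated.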
A number is an active result; n = inactive; u = inconclusive; x = no result given; [ ] = remark or other dose. In the library only some 14% were active in any assay of this set; here they are far more common. Unless noted, calls follow the shape of the dose curve; as a rule, active = well fitted curve in the direction sought with a large enough effect; inconclusive = small, poorly fitted or top-dose-only effect, or another doubt; inactive = no such curve, though single readings can be large; an effect the other way counts as inactive or inconclusive.

SMILES | A350 fluor | 4-MU autofl | HSD17B inh | HADH2 inh | AID923 | CRE-bla Fsk
CN1CC[C@@]2(CCN3CCc4c(oc5ccccc45)[C@@H]3C2)N(C)C1=O | 3.6e-08M | 3.7e-08M | n | n | n | n
COc1cc2cc(CN(CCCO)S(=O)(=O)c3ccccc3)c(=O)[nH]c2cc1OC | 3.5e-07M | 4.4e-07M | 32µM | n | n | n
CCOC(=O)/C(C#N)=C1\Nc2ccccc2N=C1N(CC(C)C)CC(C)C | 2.4e-08M | 1.9e-08M | x | x | x | x
Cc1ccc(NC(=O)c2cc(-c3cccc(O)c3)on2)cc1C | x | x | n | n | n | u
CCN(CC)CCn1c(-c2ccccc2)nc2c(NC3CCCCC3)nc(C)nc21 | x | x | 25µM | u | n | u
CCCC(=O)N(Cc1cc2ccccc2[nH]c1=O)c1ccccc1OC | n | n | x | x | x | x
Cn1c(C(=O)NCCN2CCCCCC2)cc2c(=O)n(C)c3ccccc3c21 | x | x | 32µM | u | n | u
Cc1nn(-c2ccc(Cl)cc2)c2sc(C(=O)N3CCN(C(=O)c4ccco4)CC3)cc12 | n | n | n | n | n | n
COc1ccc2nc3oc(C(=O)N4CCCCC4)cc3cc2c1 | 3e-07M | 3.2e-07M | 25µM | u | n | u
COCCn1c(SCc2c(F)cccc2Cl)nc2c1c(=O)[nH]c(=O)n2C | 1.6e-08M | 1.4e-08M | x | x | x | x
CCOc1ccc(C2C3=C(CCCC3=O)Nc3nc(C(F)(F)F)nn32)cc1OC (centres undefined) | 6.8e-08M | 7.5e-08M | 25µM | u | n | n
COCCN(CCOC)c1nc(C)nc2c1nc(-c1ccccc1)n2CCN1CCOCC1 | x | x | x | n | n | 13µM
O=C1c2ccccc2N2C(=O)c3ccccc3C2N1Cc1ccco1 (centres undefined) | x | x | n | u | n | u
Cc1cc2cc(CN(CCCO)S(=O)(=O)c3cccc4nsnc34)c(=O)[nH]c2cc1C | n | n | n | n | n | u
O=C1c2ccccc2NC(c2ccc(F)cc2)N1Cc1ccco1 (centres undefined) | 4.4e-07M | 7.1e-07M | 32µM | u | n | u
CCN(CC)CCCC(C)n1c(-c2ccccc2)nc2c(NC3CCCCC3)nc(C)nc21 (centres undefined) | x | x | 25µM | n | n | n
NC(=O)CS(=O)C[C@H](N)C(=O)O (some centres undefined) | n | n | n[11.4 µM] | n[11.4 µM] | n[11.5 µM] | n[7.6 µM]
CCCn1c(C)nc2c(N(CCN(CC)CC)CCN(CC)CC)nc(C)nc21 | x | x | n | n | n | n
CCC(=O)c1cc2c(C)cc(=O)oc2c(C)c1O | u | n | n | n | n | 2µM
COc1ccc(C(=O)N2CCC[C@@]3(CCN(CC(C)C)C3)C2)cc1 | n | n | n | n | n | n
CC1CCCCN1Cc1nc2c(c(=O)n(C)c(=O)n2C)n1CCc1ccccc1 (centres undefined) | n | n | n | n | n | n
CO[C@@H]1COC(=O)C/C=C\[C@@H](C)COC(=O)[C@H](Cc2ccccc2)NC(=O)C/C=C\[C@H]1C | x | x | n[11.4 µM] | n[11.4 µM] | n[11.5 µM] | x
COc1ccccc1OCCOCCn1cnc2ccccc2c1=O | u | n | n | n | n | n
COc1cc(OC)c(C2C3=C(CCCC3=O)Nc3nc4ccccc4n32)cc1OC (centres undefined) | u | u | n | n | n | u
Cn1c(C(=O)O)c(CC(=O)Nc2ccc3c(c2)OCCO3)c2ccccc21 | 2.5e-08M | 2.6e-08M | n | n | n | n
SMILES | A350 fluor | 4-MU autofl | HSD17B inh | HADH2 inh | AID923 | CRE-bla Fsk
CCN(CC)CCCCn1c(-c2ccccc2)nc2c(N(CCOC)CCOC)nc(C)nc21 | x | x | 25µM | u | n | n
CCCn1c(-c2ccc(F)cc2)nc2c(N(C)CCN(C)C)nc(C)nc21 | x | x | u | n | n | n
CC1CCCCN1CCCn1c(=S)[nH]c2ccccc2c1=O (centres undefined) | n | n | n | n | n | u
COc1ccc2cc(CN(CC3COCCO3)S(=O)(=O)c3ccccc3)c(=O)[nH]c2c1 (centres undefined) | n | n | n | n | n | n
Cc1ccsc1C(=O)OC1CCOC1=O (centres undefined) | n | n | n | n | n | u
CN1CCN(c2ncnc3ccc(-c4cccc(NS(C)(=O)=O)c4)cc23)CC1 | n | n | n | n | n | u
COc1ccc(CNc2ccnc(-c3cccc(NS(C)(=O)=O)c3)n2)c(OC)c1 | n | n | n | n | n | u
CC(C)[C@H](O)C1=CCCCC1=O | x | x | n[11.4 µM] | n[11.4 µM] | n[11.5 µM] | x
CCOC(=O)C(CCc1ccccc1)NC(C)C(=O)N1CCCC1C(=O)O (centres undefined) | x | x | n | x | n | x
CCCn1c(C)nc2c(NC3CCCCC3)nc(C)nc21 | x | x | n | n | n | u
Cn1c(=O)[nH]c(=O)c2c1nc(Br)n2Cc1ccccc1Cl | n | n | n | n | n | n
C=CCn1cnc2c(c1=O)c1nc3ccccc3nc1n2-c1ccccc1 | 1.4e-07M | 1.4e-07M | u | n | n | n
COc1ccc(-c2cc(C(=O)Nc3cnn(Cc4ccccc4C)c3)no2)cc1OC | n | n | 25µM | n | n | n
CCOC(=O)C1CCN(C(=O)c2cc3cc4cc(OC)ccc4nc3o2)CC1 | 1.6e-07M | 1.7e-07M | 25µM | n | n | u
O=C(c1ccncc1)N1CCC[C@@]2(CCN(Cc3ccccc3)C2)C1 | n | n | n | n | n | n
N#CCSc1nc2cc(C(=O)N3CCCC3)ccc2c(=O)n1Cc1ccccc1 | n | n | n | n | n | u
O=C(Oc1ccccc1)N1CCC[C@@]2(CCN(c3ncccn3)C2)C1 | n | n | n | n | n | n
COc1ccccc1NC(=O)c1cc(C(=O)O)ccc1C(=O)O | u | n | n | n | n | n
COc1ccc(C2C3=C(CCCC3=O)Nc3nc(C(F)(F)F)nn32)cc1OC (centres undefined) | 7.2e-08M | 8e-08M | 25µM | n | n | u
O=C(O)c1ccc(C(=O)Nc2cccc3ccccc23)c(C(=O)O)c1 | u | u | 3.2µM | n[11.4 µM] | n[11.5 µM] | n[7.6 µM]
CC(C)=CCC/C(C)=C/CO/N=C1/C[C@@H](O)[C@@H](O)[C@@H]2[C@@H]3C(=O)N(C4CCCCC4)C(=O)[C@H]3CC[C@H]12 | x | x | n[11.4 µM] | n[11.4 µM] | n[11.5 µM] | x
CCCCC(=O)N(CCOC)c1nnc(-c2ccc(OC)cc2)s1 | n | n | 25µM | u | n | n
CC(=O)Oc1ccc(N2C(=O)C3C(C2=O)C2(C)C=CC3(C)O2)cc1 (centres undefined) | x | x | u | 0.2µM | n | u
COc1ccc(-c2cc3nc4n(c(=O)c3s2)CCOC4)cc1 | 6e-08M | 6.3e-08M | x | x | x | x
COc1ccc2cc(CN(Cc3cccnc3)S(=O)(=O)c3ccccc3)c(=O)[nH]c2c1 | u | u | 25µM | n | n | n
Cn1c(C(=O)NCCN2CCN(Cc3ccccc3)CC2)cc2c(=O)n(C)c3ccccc3c21 | x | x | n | n | n | n
